Key:
ETS1 [1] = target: T1, ETS1 (UniProt P14921); assay: ETS1 binding intensity (PBM fluorescence), ETS1 alone (arbitrary fluorescence units); higher = stronger binding; conditions: ETS1 concentration 1 nM; RUNX1 concentration 0 nM
T1 sequence: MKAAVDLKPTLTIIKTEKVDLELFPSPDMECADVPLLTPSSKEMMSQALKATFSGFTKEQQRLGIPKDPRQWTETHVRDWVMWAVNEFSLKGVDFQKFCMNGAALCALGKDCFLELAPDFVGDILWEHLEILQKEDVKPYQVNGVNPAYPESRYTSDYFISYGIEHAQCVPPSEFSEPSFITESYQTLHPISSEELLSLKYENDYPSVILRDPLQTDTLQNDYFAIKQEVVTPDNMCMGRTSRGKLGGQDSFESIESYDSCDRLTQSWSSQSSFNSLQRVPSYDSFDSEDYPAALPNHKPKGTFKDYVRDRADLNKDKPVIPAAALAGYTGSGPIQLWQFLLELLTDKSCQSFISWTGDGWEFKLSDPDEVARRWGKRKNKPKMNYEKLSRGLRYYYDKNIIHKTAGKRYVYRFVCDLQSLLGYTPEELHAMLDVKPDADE

ETS1 [2] = target: T1, ETS1; assay: ETS1 binding intensity (PBM fluorescence) in presence of RUNX1, normalised to ETS1-only experiment (arbitrary fluorescence units); higher = stronger binding; conditions: ETS1 concentration 1 nM; RUNX1 concentration 25 nM

Sequence	ETS1 binding intensity (ETS1 [1])	ETS1 binding intensity (ETS1 [2])
GCGCACGCGCGTTGTTTCCGCGGTAGTCAGGGCAGT	477	364
TCTCTCTACGGAAGCTGGTAGGGCTGTGGGTGCTTC	729	810
AACATTACGGAAGTTTCTCTACCCATGCGGTGTCTC	521	683
CCCGGACCGTTTCCGTGCTGTGGTCCCGGGTTCTGG	443	412
CCACTAGCAGGAAAACGGGCCGAGGGACCGCAAGCA	395	688
TGCAGCCGCCGCGTCCGGTCCAGCCGCAGGGCCATG	536	543
ATGTGCGTGTGCACAGGAAAACCACTGCCAGTATTT	756	789
GGGCTTCAGCGGATGAACAAGGTTACCACGGGGAGT	459	504
CTCAGCGGAAGAGCGGGCCTCTGGGCCGCAGTGACC	478	430
CTGGCTACAGGAAAAACAAAGTCAAACCACAGCACT	473	929
AAAACAACTTCCTTCCCCTCTCTCTCCACCACAGTC	554	560
GTGGGTAGGGAGGAAGCTGTGAAACCACCTCCCCTC	688	882
AGTGTAAACACGGAAGTGGCCGCAGGGGTGGGGGAT	1820	2690
ATAGTCACCGTTCCGGCCCTCCTCCACCGCACTTCT	445	578
TCACCCTCTCACTTCCTGCGGGTCCCAGGCTCAGGC	896	790
ACTCCGCCCCTTCCGCCTGGCGGTTCCACTTCTCGG	480	456
TGAGGGCATAGGAAGTGATGGCCGCAAGGGGATGCC	1860	2390
TGAATCATGACAGAGGAAGTGTGGTTCTGTGATTAC	1760	2090

From the supplement of paper PMC10681739
